Bioassay records as filed in PubChem.
AmpC inh detg – qHTS Inhibitors of AmpC Beta-Lactamase (assay with detergent); P00811; AmpC hydrolysis of nitrocefin, absorbance 480 nm, 0.01% Triton; Potency, µM (highest dose often 114 µM), hits mostly inhibitors; 370,000 compounds, 0.041% hits; AID 485294, 2010; note: nearly all actives have a fitted effect of over 25% in size
Target sequence (P00811 whole entry, looked up): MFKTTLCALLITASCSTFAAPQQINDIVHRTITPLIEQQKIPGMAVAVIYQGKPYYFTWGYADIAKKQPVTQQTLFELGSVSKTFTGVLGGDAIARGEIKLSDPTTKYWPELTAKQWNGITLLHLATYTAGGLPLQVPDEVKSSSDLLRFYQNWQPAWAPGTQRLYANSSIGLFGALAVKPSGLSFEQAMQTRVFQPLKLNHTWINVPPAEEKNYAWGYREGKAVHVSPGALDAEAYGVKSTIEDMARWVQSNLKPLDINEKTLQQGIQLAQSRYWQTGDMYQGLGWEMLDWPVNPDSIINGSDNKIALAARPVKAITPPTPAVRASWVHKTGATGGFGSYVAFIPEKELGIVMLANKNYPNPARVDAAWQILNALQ
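AmpC (5.3 nM in the dispensed reagent) in 20 mM phosphate pH 7.0 with 0.01% (detergent screen) or 0.0001% Triton X-100 was preincubated with compounds for 15 min at room temperature. Nitrocefin was then added from an 800 uM solution, and hydrolysis was followed at 480 nm.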
Sm TGR block – qHTS Assay for the Inhibitors of Schistosoma Mansoni Peroxiredoxins; purified TGR, DTNB reduction, TNB absorbance 405 nm; AID 485364, 2010; 360,000 compounds, 3% hits; Potency, µM (doses to about 114 µM), most hits filed as inhibitors; Schistosoma mansoni thioredoxin glutathione reductase (TGR), Q962Y6; note: nearly all actives have a fitted effect of over 60% in size
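First, TGR (20 nM dispensed) and NADPH were mixed with compound. Second, a 15 min room-temperature incubation followed. Third, further NADPH and then DTNB were added to start the reaction. Finally, TNB absorbance was monitored kinetically.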
AmpC no deterg – qHTS Inhibitors of AmpC Beta-Lactamase (assay without detergent) | P00811 | AmpC nitrocefin hydrolysis, absorbance 480 nm, 0.0001% Triton | Potency, µM (top dose mostly 57.1 µM), actives largely listed as inhibitors | 330,000 compounds, 0.52% hits | AID 485341, 2010; note: nearly all actives have a fitted effect of over 20% in size
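AmpC (5.3 nM in the dispensed reagent) in 20 mM phosphate pH 7.0 with 0.01% (detergent screen) or 0.0001% Triton X-100 was preincubated with compounds for 15 min at room temperature. Nitrocefin was then added from an 800 uM solution, and hydrolysis was followed at 480 nm.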
FMDV inh – High Throughput Screening for Foot and Mouth Disease Virus Antivirals | FMDV antiviral cell-based qHTS | 410,000 compounds, 1.2% hits | Potency, µM (top dose mostly 57.9 µM), most hits filed as inhibitors | AID 1159524, 2015; calls by dose curve; tested in HEK293T cells; note: read-out not given here; nearly all actives have a fitted effect of over 45% in size
AMA1 RON2 block – qHTS for Inhibitors of AMA1-RON; Towards Development of Antimalarial Drug Lead: Primary Screen. Plasmodium falciparum AMA1 (3D7) - RON2 peptide interaction. AlphaScreen AMA1-biotinylated RON2 peptide binding. Potency, µM (top dose mostly 58.2 µM), actives largely listed as inhibitors. 360,000 compounds, 0.2% hits; note: nearly all actives have a fitted effect of over 45% in size
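AMA1 (3D7) with his tag at 25 nM final met compounds first, then biotinylated RON2 peptide at 25 nM; detection used donor plus acceptor beads, 10 µg/mL apiece, read by AlphaScreen after 30 min at room temperature.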
Hits are given with their value; n = inactive; u = inconclusive; x = not tested or not shown; [ ] = remark or other dose. The list is not random: actives were taken first. Their share in the collection is about 4.1%. Unless noted, calls come from the whole dose curve; as a rule, active = well fitted curve in the direction sought with a large enough effect; inconclusive = small, poorly fitted or top-dose-only effect, or another doubt; inactive = no such curve, though single readings can be large; an effect the other way counts as inactive or inconclusive.

SMILES	AmpC inh detg	Sm TGR block	AmpC no deterg	FMDV inh	AMA1 RON2 block
CC(=O)Nc1ccc(NC(=O)CN2C(=O)CCc3cc(S(=O)(=O)N4CCCCC4)ccc32)cc1	n	n	x	n	x
COc1ccc(NC(=O)CN(C)C(=O)c2cccc(S(=O)(=O)N3CCN(C)CC3)c2)cc1	n	89µM	n	n	n
Cc1ccc(Nc2nc(C)cc(C)n2)c(C(=O)O)c1	n	n	x	n	x
COc1cc(NC(=O)Cn2c(=O)n(CC(=O)NCCc3ccc(OC)c(OC)c3)c(=O)c3sccc32)cc(OC)c1	n	n	x	n	x
O=C1C(Cl)=C(NCCN2CCOCC2)C(=O)c2ncccc21	x	x	x	16µM	x
COc1ccc(NC(=O)c2oc3ccc(S(=O)(=O)N4CCC5(CC4)OCCO5)cc3c2C)cc1Cl	n	n	x	u	x
O=C1C=C(Nc2cccc3cccnc23)c2ccccc2C1=O	n	31.6µM	n	28.2µM	n
O=C1OCC2OC(O)C(O)C(O)C2OC(=O)c2cc(O)c(O)c(O)c2-c2c(O)c(O)c3oc(=O)c4c(c(O)c(O)c5oc(=O)c2c3c54)-c2c1cc(O)c(O)c2O (stereo not drawn)	n	16µM	n	x	x
c1ccc(CNc2ccc3c(c2)ncn3C2CCCCC2)nc1	u	n	7.1µM	x	u
O=C(CSc1nc2ccccc2[nH]1)NC1CCCc2ccccc21 (stereo not drawn)	n	n	n	n	n
O=C(c1noc2c1CCCCC2)N1CCN(c2ccc(Cl)cc2)CC1	n	n	x	u	x
O=C(/C=C/c1ccccc1)Nc1nc(-c2ccncc2)cs1	n	n	n	13µM	n
CCCNC(=O)CSc1nc(-c2ccc(OC)cc2)cc(C(F)(F)F)n1	n	n	x	n	x
N/C(Cc1ccc(Cl)cc1Cl)=N\OC(=O)c1cccs1	n	n	0.316µM	n	n
Cc1cc(NC2CCCC2)n2ncc(-c3ccccc3)c2n1	n	n	n	39.8µM	n
COc1ccc(Oc2c(C)oc3cc(OC(=O)N(C)C)ccc3c2=O)cc1	n	22µM	n	n	n
COC(=O)c1cn([C@@H]2C[C@@H](C(=O)Nc3cccc(SC)c3)N(C3CCCCCC3)C2)nn1	x	x	x	n	x
c1ccc(C2c3[nH]c4ccccc4c3CCN2Cc2cccn2-c2ccccn2)nc1 (stereo not drawn)	n	50.1µM	n	n	n
Oc1c(/C=C/C=C/C=Nc2ccccc2)sc(=S)n1Cc1ccccc1	n	11µM	13µM	n	n
Cc1cccc(NC(=O)CN2CCN(C(=O)CNC(=O)c3ccc(-c4ccccc4)cc3)CC2)c1C	x	x	x	20µM	n
O=C(CC(Nc1cccc(Cl)c1Cl)C(=O)O)c1ccccc1 (stereo not drawn)	n	x	n	n	n
CCCCS(=O)(=O)c1sc2nc3c(cc2c1N)CCCC3	u	n	n	n	5.97µM
Cc1ccccc1C1=NC(C(F)(F)F)(C(F)(F)F)c2c(n(C)c(=O)n(C)c2=O)N1	n	n	n	n	n
O=C(NC1CCCC1)c1ccc2nc(-c3ccco3)c(-c3ccco3)nc2c1	n	3.2µM	n	n	n
CC(C)C(NS(C)(=O)=O)c1nnc2n1CCN(Cc1ccc3cccnc3c1)CC2 (stereo not drawn)	x	x	x	n	x
SMILES	AmpC inh detg	Sm TGR block	AmpC no deterg	FMDV inh	AMA1 RON2 block
NC(=O)C1CCN(CC(=O)c2c[nH]c3ccc(F)cc23)CC1	n	n	0.14µM	n	n
Cn1cnc(C(=O)N2CCN(C(=O)OC(C)(C)C)CC2)c1C(=O)N1CCN(C(=O)OC(C)(C)C)CC1	n	22µM	n	n	n
CC(=O)[C@@H]1[C@@H]2C(=O)N(c3ccc(F)c(Cl)c3)C(=O)[C@@H]2C2c3ccccc3C=CN21 (stereo partly drawn)	n	35µM	n	x	x
O=C(CN1CCN(c2ccccc2F)CC1)c1c[nH]c2ccc(F)cc12	n	n	n	n	n
COc1ccc(/C=C/C(=O)NC(=S)NNC(=O)[C@H]2C[C@@H]2c2ccccc2)cc1OC	n	n	7.08µM	n	n
Cc1cnc(C)c(-c2ccc(F)c3c2OC(CNC(=O)Cc2c(C)[nH]c4ccccc24)C3)n1 (stereo not drawn)	x	x	x	n	x
O=C(CNC(=O)c1ccccc1F)OCc1cc(=O)n2ccsc2n1	n	n	x	n	x
COc1ccccc1C(=O)NNC(=S)NC(=O)c1sc2ccccc2c1Cl	n	n	n	n	n[11.6 µM]
Cc1ccc(C(=O)c2oc3ccccc3c2NC(=O)COc2ccc(C(C)C)cc2)cc1	n	n	x	n	x
O=[N+]([O-])c1ccc(/C=N/N2CCN(Cc3ccccc3)CC2)cc1	n	n	n	n	25µM
CC(=O)Nc1ccc(S(=O)(=O)Nc2ccc(S(=O)(=O)N3CCCCCC3)cc2)cc1	n	n	20µM	n	n
c1cc(C(c2nnnn2C2CCCC2)N2CCOCC2)ccn1 (stereo not drawn)	n	28.2µM	n	x	n
CN(C)c1ccccc1-c1cc(NC=O)c2ncc(-c3cccc(C(F)(F)F)c3)n2c1	x	x	x	n	n
N/C(=N\c1nc2ccccc2o1)NC(=O)c1ccccc1	u	n	n	n	n
O=C(NCc1ccco1)c1ccccc1NS(=O)(=O)c1ccc(Cl)s1	n	28µM	n	n	n
CCOC(=O)c1cc(-c2ccc(OC)cc2)nn1Cc1ccccc1	n	n	x	n	x
COc1ccc(NC(=S)NC(NC(=O)CCl)C(Cl)(Cl)Cl)c([N+](=O)[O-])c1 (stereo not drawn)	n	2.8µM	n	n	n
COc1cc(CC(=O)Nc2cccc(S(=O)(=O)N(C)c3ccccc3)c2)cc(OC)c1OC	x	x	n	22µM	n
Cc1cc(C)cc(N=Cc2ccc([N+](=O)[O-])s2)c1	n	u	n	n	n
O=C(NC1CCCC1)c1ccc2nc[nH]c2c1	n	n	n	n	n
O=C(CN1C(=O)CCc2cc(Br)ccc21)Nc1ccc(OC(F)(F)F)cc1	n	n	x	n	x
CC(=O)[C@@H]1[C@@H]2C(=O)N(C3CCCCC3)C(=O)[C@@H]2C2c3ccccc3C=CN21 (stereo partly drawn)	u	25µM	n	x	x
COc1ccc(N(CC(=O)NCCSCc2ccco2)S(=O)(=O)c2ccc(C)cc2)cc1	n	28.2µM	n	n	n
COc1cc(OC)cc(-c2cc3nc(C)c(CCC(=O)NC(C)CCc4ccco4)c(C)n3n2)c1 (stereo not drawn)	n	n	n	u	n
Cc1c(Cl)cccc1NC(CC(=O)c1ccccc1)C(=O)O (stereo not drawn)	n	1µM	n	n	n
COc1ccc(C(=O)Nc2nc(-c3cccs3)cs2)cc1	n	n	x	n	n
CCOc1ccc2nc(NC(=O)c3cc(=O)c4cc(C)cc(C)c4o3)sc2c1	n	n	x	n	x
